Consider 38 compounds from PubChem BioAssay (Tox21).

“And” between values parts separate entries of the source, which are not always exact repeats. Equal entries are not always repeated. Inconclusive results are not listed. Where a call stands in place of a potency, no number is given. The source made the active and inactive calls. Unless noted, the call rests on the fitted dose curve; in most records, active means well fitted cell-killing curve with a large enough effect in the repeat runs (not every such curve was filed as active); inconclusive means weak or mixed curves, or effect the other way; inactive means no such curve, though single readings can be large or run the other way.
Potency means the concentration at half of the fitted maximal effect.

Nuclear receptor subfamily 1 group I member 3 (Homo sapiens), sequence (Q14994 whole entry, looked up): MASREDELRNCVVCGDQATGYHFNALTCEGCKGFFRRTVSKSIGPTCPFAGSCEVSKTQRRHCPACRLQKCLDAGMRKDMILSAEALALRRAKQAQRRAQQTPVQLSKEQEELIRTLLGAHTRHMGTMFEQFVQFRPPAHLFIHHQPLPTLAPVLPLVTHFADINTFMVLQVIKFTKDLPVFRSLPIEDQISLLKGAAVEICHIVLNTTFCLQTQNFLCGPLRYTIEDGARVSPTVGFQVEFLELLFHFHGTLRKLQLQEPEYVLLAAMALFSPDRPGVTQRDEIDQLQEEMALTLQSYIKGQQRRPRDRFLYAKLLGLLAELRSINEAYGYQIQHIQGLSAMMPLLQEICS

The first experiment addresses Nuclear receptor subfamily 1 group I member 3 (Homo sapiens) (UniProt Q14994). The experiment can be described thus: qHTS assay to identify small molecule antagonists of the constitutive androstane receptor (CAR) signaling pathway (AID 1224838; active means well fitted curve in the direction sought with a large enough effect in the repeat runs; an effect the other way counts as inactive or inconclusive;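 further: HepG2 cells stably expressing hCAR with CYP2B6 luciferase reporter stimulated by CITCO; nearly all actives have a fitted effect of over 40% in size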). Conditions: HepG2-CYP2B6-hCAR luciferase, CITCO-stimulated, 24 h; series mostly up to 92.4 µM; activity, negative = inhibition: at the top concentration. In short, it runs like this:
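Human hepatoma HepG2 cells expressing hCAR and a CYP2B6 promoter (2.2 kb) luciferase construct; compound titration (15 points) with 50 nM CITCO final, 24 h at 37 C/5% CO2; luminescence via ONE-Glo after 30 min at room temperature.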
(Quantitative high-throughput screening tests each substance at several concentrations.)
In the case of `CCCCC(CC)COC(=O)CC(C(=O)OCC(CC)CCCC)S(=O)(=O)O` (stereo not drawn), the Potency result is “inactive”. Regarding `O=C(Oc1ccccc1)c1ccccc1O`, the Potency entry was “inactive”. Turning to `CCN1CCCC1CNC(=O)c1cc(S(=O)(=O)CC)c(N)cc1OC` (stereo not drawn), the “activity, negative = inhibition” value is 12.6% [at 42.5 µM] (inactive). For `OCC(CO)N[C@H]1C[C@](O)(CO)[C@@H](O)[C@H](O)[C@H]1O`, the “activity, negative = inhibition” value is -11.3% [at 42.5 µM] (inactive).

Regarding `CCCCCCCCCCCCCC[P+](CCCC)(CCCC)CCCC`, the Potency is 12.1 µM (active) and 15.4 µM (active).

Take `CC(=O)N[C@@H](CS)C(=O)O`: the Potency result is “inactive”. Consider `CC1COC(=O)O1` (stereo not drawn), for which the Potency entry is “inactive”. With `c1cc(C(c2ccc(OCC3CO3)cc2)C(c2ccc(OCC3CO3)cc2)c2ccc(OCC3CO3)cc2)ccc1OCC1CO1` (stereo not drawn), the Potency entry was “inactive”. As to `NC(N)=NC(=O)Cc1c(Cl)cccc1Cl`, the “activity, negative = inhibition” value was 9.2% [at 42.5 µM] (inactive). For the compound `CCCC(=O)c1ccccc1`, the “activity, negative = inhibition” value is -13.8% (inactive). On to `CC(C)(C)NCC(O)COc1ccccc1OCC1CCCO1` (stereo not drawn), for which the “activity, negative = inhibition” value is -19.7% [at 42.5 µM] (inactive).

For the compound `c1ccc2n[nH]nc2c1`, the Potency entry was “inactive”.

In the case of `CC(=O)OCCOCCOCCOC(C)=O`, the Potency result is “inactive”. The same measure, in the same setting: as for `COC(=O)/C=C/c1ccccc1`, the entry is “inactive”; as for `Oc1c(Cl)cc(Cl)c(Cl)c1Cc1c(O)c(Cl)cc(Cl)c1Cl`, 10.8 µM (active) and 10.9 µM (active) and 9.44 µM (active). As for `Nc1nc2ccccc2[nH]1`, the Potency result is “inactive”. As to `CCN(CC)C(=S)SSC(=S)N(CC)CC`, the Potency was 273 nM (active) and 78.8 nM (active) and 298 nM (active).

Consider `CC(C)(C)c1ccc(O)c(C(C)(C)C)c1`, for which the “activity, negative = inhibition” value was -2.44% (inactive). On to `CCC(C)(C)C(=O)O[C@H]1C[C@@H](C)C=C2C=C[C@H](C)[C@H](CC[C@@H]3C[C@@H](O)CC(=O)O3)[C@H]21`, for which the Potency result was “inactive”. Consider `O=C(O)CCc1ccccc1`, for which the “activity, negative = inhibition” value is 0.746% (inactive). Take `OCCN1CCNCC1`: the Potency entry was “inactive”. Consider `[Cl][In]([Cl])[Cl]`, for which the Potency entry is “inactive”.

Regarding `CC[C@H]1CN2CCc3cc(OC)c(OC)cc3[C@@H]2C[C@@H]1C[C@H]1NCCc2cc(OC)c(OC)cc21`, the Potency is 54.6 nM (active) and 237 nM (active).

As for `CC(C)CCOC(=O)c1ccc(N(C)C)cc1`, the “activity, negative = inhibition” value is 245% [at 42.5 µM] (inactive).

Consider `Cc1cc(C2(c3cc(C)c(O)cc3C)OS(=O)(=O)c3ccccc32)c(C)cc1O`, for which the Potency result is “inactive”. For the compound `CCOC(=O)C(C)C(C)=O` (stereo not drawn), the “activity, negative = inhibition” value is 10.3% (inactive).

Consider `CC(COc1ccccc1)N(CCCl)Cc1ccccc1` (stereo not drawn), for which the Potency entry is “inactive”. As to `O=C1CC2(CCCC2)CC(=O)N1CCCCN1CCN(c2ncccn2)CC1`, the “activity, negative = inhibition” value was 14.4% [at 42.5 µM] (inactive).

Turning to `O=c1n(CC2CO2)c(=O)n(CC2CO2)c(=O)n1CC1CO1` (stereo not drawn), the Potency is 76.5 µM (active) and 61.1 µM (active).

Another experiment has the same target. Kind of experiment: qHTS assay to identify small molecule agonists of the constitutive androstane receptor (CAR) signaling pathway (AID 1224839; active means well fitted curve in the direction sought with a large enough effect in the repeat runs; an effect the other way counts as inactive or inconclusive; further: nearly all actives have a fitted effect of over 15% in size). Conditions: HepG2 hCAR CYP2B6-luciferase, agonist mode, 24 h; series mostly up to 92.4 µM; activation: at the top concentration. An outline of the steps: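 Compounds tested at 15 concentrations on HepG2 cells stably harbouring hCAR and CYP2B6-2.2kb reporter constructs, co-treated with PK11195 (0.75 uM final), 24 h at 37 C; luminescent reporter signal quantified.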
For `Cc1scc2c1N(C(=O)CN1CCN(C)CC1)c1ccccc1NC2=O`, the “activation” value is 0.869% [at 42.5 µM] (inactive). Regarding `Oc1c(Cl)cc(Cl)c(Cl)c1Cc1c(O)c(Cl)cc(Cl)c1Cl`, the Potency entry is “inactive”.

On to `CC(C)(C)c1ccc(O)c(C(C)(C)C)c1`, for which the Potency entry is “inactive”.

`CC(C)(C)c1cc(C(C)(C)C)c(O)c(C(C)(C)C)c1`: the Potency was 12.2 µM (active).

System in the next experiment: not listed separately
The experiment can be described thus: qHTS assay to identify small molecule antagonists of the estrogen related receptor signaling pathway with the pleiotropic PPARgamma coactivator (PGC) from Tox21 10K library - cell viability counter screen (AID 1224840). Further: nearly all actives have a fitted effect of over 40% in size. Conditions: PGC/ERR reporter cells viability, CellTiter-Fluor, 17.5 h; series mostly up to 92.4 µM; viability change, negative = cytotoxic: at the top concentration. In short, it runs like this: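 Seeded PGC/ERR cells (2,000/well, 6 h, 37 C/5% CO2) get compound by pin tool; 17.5 h incubation at 37 C; CellTiter-Fluor added, 30 min, fluorescence measured.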
With `O=C(O)c1cn(-c2ccc(F)cc2)c2cc(N3CCNCC3)c(F)cc2c1=O`, the Potency result was “inactive”. The same measure, in the same setting: as for `CCCCC(CC)COC(=O)CC(C(=O)OCC(CC)CCCC)S(=O)(=O)O` (stereo not drawn), the entry is “inactive”; as for `NC(N)=Nc1nc(CSCC/C(N)=N/S(N)(=O)=O)cs1`, “inactive”. Still for that read-out and setting: as for `O=C(Oc1ccccc1)c1ccccc1O`, the entry is “inactive”. For `CCN1CCCC1CNC(=O)c1cc(S(=O)(=O)CC)c(N)cc1OC` (stereo not drawn), the “viability change, negative = cytotoxic” value is 1.77% [at 42.5 µM] (inactive). Take `OCC(CO)N[C@H]1C[C@](O)(CO)[C@@H](O)[C@H](O)[C@H]1O`: the “viability change, negative = cytotoxic” value is -0.18% [at 42.5 µM] (inactive). On to `CCCCCCCCCCCCCC[P+](CCCC)(CCCC)CCCC`, for which the Potency was 21.6 µM (active) and 27.3 µM (active).

For the compound `O=C(O)c1cccc(C(=O)O)c1`, the Potency entry is “inactive”. Consider `CC(=O)N[C@@H](CS)C(=O)O`, for which the Potency entry was “inactive”. As for `CC1COC(=O)O1` (stereo not drawn), the Potency result was “inactive”.

Consider `c1cc(C(c2ccc(OCC3CO3)cc2)C(c2ccc(OCC3CO3)cc2)c2ccc(OCC3CO3)cc2)ccc1OCC1CO1` (stereo not drawn), for which the Potency entry was “inactive”. Take `NC(N)=NC(=O)Cc1c(Cl)cccc1Cl`: the “viability change, negative = cytotoxic” value was 5.58% [at 42.5 µM] (inactive). On to `CCCC(=O)c1ccccc1`, for which the “viability change, negative = cytotoxic” value was 9.97% (inactive). As for `C=C(C)C1CC=C(C)C(OC(C)=O)C1` (stereo not drawn), the Potency result is “inactive”. Take `CC(C)(C)NCC(O)COc1ccccc1OCC1CCCO1` (stereo not drawn): the “viability change, negative = cytotoxic” value is -0.0613% [at 42.5 µM] (inactive). `COC(=O)[C@H]1[C@H]2C[C@@H]3c4[nH]c5cc(OC)ccc5c4CCN3C[C@H]2C[C@@H](OC(=O)c2cc(OC)c(OC)c(OC)c2)[C@@H]1OC`: the “viability change, negative = cytotoxic” value was -13.1% [at 42.5 µM] (inactive).

As to `c1ccc2n[nH]nc2c1`, the Potency entry was “inactive”.

On to `CC(=O)OCCOCCOCCOC(C)=O`, for which the Potency result was “inactive”. The same measure, in the same setting: the same measure for `COC(=O)/C=C/c1ccccc1`: “inactive”. For the compound `Cc1scc2c1N(C(=O)CN1CCN(C)CC1)c1ccccc1NC2=O`, the “viability change, negative = cytotoxic” value was 0.0098% [at 42.5 µM] (inactive). In the case of `Nc1nc2ccccc2[nH]1`, the Potency result is “inactive”. The same measure, in the same setting: as for `CCN(CC)C(=S)SSC(=S)N(CC)CC`, the figure is 193 nM (active) and 44.3 nM (active) and 266 nM (active). Regarding `NCCCCCC(=O)O`, the “viability change, negative = cytotoxic” value is 29.7% [at 42.5 µM] (inactive). Regarding `CCC(C)(C)C(=O)O[C@H]1C[C@@H](C)C=C2C=C[C@H](C)[C@H](CC[C@@H]3C[C@@H](O)CC(=O)O3)[C@H]21`, the “viability change, negative = cytotoxic” value was -6.89% (inactive).

As for `O=C(O)CCc1ccccc1`, the “viability change, negative = cytotoxic” value is 0.379% (inactive). As to `OCCN1CCNCC1`, the Potency entry is “inactive”. On to `[Cl][In]([Cl])[Cl]`, for which the Potency entry is “inactive”. On the same count and under the same terms, as for `CC[C@H]1CN2CCc3cc(OC)c(OC)cc3[C@@H]2C[C@@H]1C[C@H]1NCCc2cc(OC)c(OC)cc21`, the figure is 24.4 nM (active) and 168 nM (active). Regarding `CC(C)CCOC(=O)c1ccc(N(C)C)cc1`, the “viability change, negative = cytotoxic” value was 0.757% [at 42.5 µM] (inactive). As to `Cc1cc(C2(c3cc(C)c(O)cc3C)OS(=O)(=O)c3ccccc32)c(C)cc1O`, the Potency is 19.3 µM (active). With `CCOC(=O)C(C)C(C)=O` (stereo not drawn), the “viability change, negative = cytotoxic” value is 1.33% (inactive). For the compound `CC(C)(C)c1cc(C(C)(C)C)c(O)c(C(C)(C)C)c1`, the Potency entry is “inactive”. Take `CCC[C@H](N[C@@H](C)C(=O)N1[C@H](C(=O)O)C[C@@H]2CCCC[C@@H]21)C(=O)OCC`: the Potency result is “inactive”. `CC(COc1ccccc1)N(CCCl)Cc1ccccc1` (stereo not drawn): the Potency entry is “inactive”. Consider `O=C1CC2(CCCC2)CC(=O)N1CCCCN1CCN(c2ncccn2)CC1`, for which the “viability change, negative = cytotoxic” value was -0.698% [at 42.5 µM] (inactive).
